Bioassay records as filed in PubChem BioAssay.
Compounds with a hit are over-represented: about 19% of the library has one in this group of screens.
HT1080 IDH1KD tx = toxicity to HT-1080 IDH1 knockdown cells (counter line) | HT-1080 IDH1 knockdown viability, ATP luminescence, 48 h | Potency, µM (series often up to 46.1 µM), actives largely listed as cytotoxic | actives 2% (n = 360,000) | AID 686971
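In this qHTS, HT-1080 cells depleted of IDH1 are exposed for 48 h at 37 °C to compound titrations. Toxicity is scored from CellTiter-Glo luminescence, with DMSO as full viability and medium alone as none.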
DT40 TDP1 CPT = growth inhibition of DT40 Tdp1-/-;hTDP1 cells with camptothecin (screen for TDP1 inhibitors) | Potency, µM (series often up to 46.2 µM), hits mostly inhibitors | chicken DT40 Tdp1-/-;hTDP1 cells + 20 nM CPT, ATP luminescence, 48 h | actives 12% (n = 420,000); further: nearly all actives have a fitted effect of over 55% in size
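Chicken DT40 Tdp1-/- cells stably complemented with human TDP1 were seeded at 400 cells/well in medium containing 20 nM camptothecin, exposed to pin-transferred compounds, and grown at 37 °C for at least 48 hr. Viability was read as ATP luminescence.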
KB-V1 cytotox = kills drug-selected multidrug resistant KB-V1 cells. KB-V1 MDR cells viability, CellTiter-Glo, 72 h. Potency, µM (highest dose often 46.1 µM), actives largely listed as cytotoxic. actives 3.4% (n = 400,000); further: nearly all actives have a fitted effect of over 60% in size
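Luminescent ATP read-out (CellTiter-Glo, 10 min) measures survival of drug-selected KB-V1 MDR cells after 72 h, 37 degrees C compound exposure. Medium: phenol-red-free DMEM, 10% FBS. Values from fitted concentration-response curves.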
DT40 TDP1 no CPT = qHTS for Inhibitors of human tyrosyl-DNA phosphodiesterase 1 (TDP1): qHTS in cells in absence of CPT; DT40 Tdp1-/- hTDP1 cells, no CPT, ATP luminescence, 48 h; actives 15% (n = 420,000); Potency, µM (titrated, usually from 46.2 µM), most hits filed as inhibitors; further: nearly all actives have a fitted effect of over 55% in size
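No-CPT arm: Tdp1-/-;hTDP1 DT40 cells (400/well) plus compounds, incubated ≥48 hr at 37 °C. Readout CellTiter-Glo luminescence.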
KB-3-1 cytotox = KB-3-1 parental cell cytotoxicity; KB-3-1 viability, CellTiter-Glo ATP luminescence, 72 h; Potency, µM (doses to about 46.1 µM), usual class: cytotoxic; actives 1.4% (n = 400,000); AID 1347075; further: nearly all actives have a fitted effect of over 60% in size
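Parental KB-3-1 viability, qHTS format: 72 h compound exposure, 37 °C; CellTiter-Glo; media-only wells and DMSO plates as controls; concentration-effect fits on corrected data.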
HT1080-NT tox = kills 2HG-producing HT-1080-NT fibrosarcoma cells; HT-1080-NT fibrosarcoma viability, CellTiter-Glo ATP luminescence, 48 h; Potency, µM (doses to about 46.1 µM), most hits filed as cytotoxic; actives 1.6% (n = 360,000); AID 686970;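 further: NT is the 2HG producing partner of a matched IDH1 knockdown line; nearly all actives have a fitted effect of over 55% in size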
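Toxicity toward the 2HG-producing NT line was scored as %Activity, normalised to DMSO and no-cell wells, from CellTiter-Glo luminescence after 48 hours' treatment.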
Each line names hits and unclear results; the compound was inactive in the other large screens. The call rests on the fitted dose curve; in most records, active means well fitted curve in the direction sought with a large enough effect; inconclusive means small, poorly fitted or top-dose-only effect, or another doubt; inactive means no such curve, though single readings can be large; an effect the other way counts as inactive or inconclusive.

C#CCOS(=O)OC1CCCCC1Oc1ccc(C(C)(C)C)cc1 (stereo not given)	none (no result: HT1080 IDH1KD tx, KB-V1 cytotox, KB-3-1 cytotox, HT1080-NT tox)
Cn1c(O)c(/C=C2\C=c3ccccc3=NC2=O)c(=O)n(C)c1=O	DT40 TDP1 CPT inconclusive
CC(O)(CS(=O)(=O)c1ccccc1)C(=O)Nc1ccc(C(F)(F)F)cc1 (stereo not given)	KB-V1 cytotox 14.6µM, HT1080-NT tox inconclusive
c1cc2c(cc1NC1=NCCO1)CCCC2	HT1080 IDH1KD tx inconclusive, DT40 TDP1 CPT 18µM, KB-V1 cytotox inconclusive, DT40 TDP1 no CPT inconclusive, KB-3-1 cytotox 15µM, HT1080-NT tox inconclusive
O=C(C[C@@H]1NCCC[C@H]1O)Cn1cnc2cc(Br)c(Cl)cc2c1=O	none (no result: HT1080 IDH1KD tx, KB-V1 cytotox, KB-3-1 cytotox, HT1080-NT tox)
COC(=NC1CCCCC1)C(O)c1c[nH]c2ccccc12 (stereo not given)	none
O=c1nc(/C=C/c2ccc(Cl)cc2Cl)cc(C(F)(F)F)[nH]1	DT40 TDP1 no CPT inconclusive
CC1=CC2OC3CC4OC(=O)C=CC=CC(=O)OCCC(C)C(O)C(=O)OCC2(CC1O)C4(C)C31CO1 (stereo not given)	DT40 TDP1 CPT 0.15µM, KB-V1 cytotox 0.52µM, DT40 TDP1 no CPT 0.16µM, KB-3-1 cytotox 0.15µM, HT1080-NT tox 0.21µM (no result: HT1080 IDH1KD tx)
ClCCN(CCCl)c1ccc(/C=C/c2ccnc3ccccc23)cc1	DT40 TDP1 CPT 3.98µM, KB-V1 cytotox inconclusive, DT40 TDP1 no CPT 3.55µM, KB-3-1 cytotox inconclusive (no result: HT1080 IDH1KD tx, HT1080-NT tox)
C[C@]12C[C@@H](O)[C@H](O)CC1=CCC1C2CC[C@@]2(C)C1CC[C@@H]2O (stereo not given in full)	none
COc1cc2c(cc1OC)C13CCN4CC5=CCOC(CC(=O)O)C(C5CC41)C3N2 (stereo not given)	none
CCC1CN2CCc3cc(OC)c(OC)cc3C2CC1CC1NCCc2cc(OC)c(OC)cc21 (stereo not given)	DT40 TDP1 CPT 0.21µM, DT40 TDP1 no CPT 0.15µM (no result: HT1080 IDH1KD tx, KB-V1 cytotox, KB-3-1 cytotox, HT1080-NT tox)
CCC1C(=O)OCC1Cc1cncn1C (stereo not given)	none (no result: HT1080 IDH1KD tx, KB-V1 cytotox, KB-3-1 cytotox, HT1080-NT tox)
C[C@H]1CCC/C=C/C2C[C@H](O)C[C@H]2[C@H](O)/C=C/C(=O)O1 (stereo not given in full)	DT40 TDP1 CPT 0.251µM, DT40 TDP1 no CPT 0.355µM (no result: HT1080 IDH1KD tx, KB-V1 cytotox, KB-3-1 cytotox, HT1080-NT tox)
CC(OC(=O)c1cn(C)c2ccccc12)C(=O)N1CCCC1 (stereo not given)	none
CN(c1ccccc1)P(=O)(N1CC1)N1CC1	DT40 TDP1 CPT 2.6µM, DT40 TDP1 no CPT 4.1µM
COC(=O)C1=C(c2ccc(OC(F)(F)F)cc2)C[C@@H]2CC[C@H]1N2C(=O)NCCc1ccccc1	DT40 TDP1 CPT 2.91µM, DT40 TDP1 no CPT inconclusive
COC(=O)C(O)(c1ccc(NC(=S)NC(=O)c2ccc(Cl)cc2Cl)cc1)C(F)(F)F (stereo not given)	DT40 TDP1 CPT inconclusive, KB-V1 cytotox 18.4µM, DT40 TDP1 no CPT 14.6µM, KB-3-1 cytotox inconclusive
CC1=C(C/C(C)=C/c2ccccc2)/C(=C/CO)[C@@H]2OC(=O)O[C@]2(C)C12CC2	DT40 TDP1 CPT 8.2µM, DT40 TDP1 no CPT 11.6µM
O=P(Oc1ccccc1)(N1CCOCC1)N1CCOCC1	none
